Hits are enriched below; roughly 5.2% of the tested compounds scored in any of these assays.
PostGolgi yeast: growth inhibition of a yeast mutant, post-Golgi transport screen; post-Golgi transport phenotypic cell assay; inhibition, % at 10 µM; 98,000 compounds, 0.9% hits;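 further: yeast cells grown in 1536-well plates; yeast grown about 18 h at 30C before absorbance read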
EphB4 antag: blocks human EphB4 binding to ephrin-B2; P54760; EphB4 LBD / TNYL-RAW-Alexa532 peptide, fluorescence polarization; inhibition, % at 7 µM; 97,000 compounds, 0.15% hits;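 active means inhibition above the screen-wide mean inhibition plus 3 SD, cut at about 15% in these data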;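 further: 0% = DMSO wells and 100% = excess unlabeled TNYL-RAW peptide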
PostGolgi ctrl: growth of the yeast control strain, post-Golgi counter-screen | efflux-deficient yeast background strain, growth absorbance A615, 16 h | inhibition, % at 10 µM | 98,000 compounds, 5% hits | AID 738
Calb biofilm kill: kills Candida albicans biofilms. inhibition, % at 6 µM. AID 834. 85,000 compounds, 0.14% hits. C. albicans biofilm + clotrimazole, Alamar Blue;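 active means inhibition above 20%; inactive means inhibition below 20%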;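 further: preformed 24 hr biofilms exposed to compound for 48 hr; 0% = biofilm without compound and 100% = blank killed by clotrimazole plus chlorhexidine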
Numbers without * were called inactive; / = no result shown. Unless noted, no stated cut-off is given here; in the data, active means inhibition above about 30%; inactive means the rest.

SMILES	PostGolgi yeast	EphB4 antag	PostGolgi ctrl	Calb biofilm kill
COc1ccccc1C1(CC(=O)Nc2nccs2)CCOC(C(C)C)C1 (stereo not drawn)	-6.6	-7.3	2.9	/
Cc1ccc(O)c(Sc2cc(C)ccc2O)c1	1.2	3.1	18.4	8.2
O=[N+]([O-])c1cccc(/C=C/c2nc3ccc([N+](=O)[O-])cc3[nH]2)c1	8.1	-4.3	72.3*	/
Cc1ccc2cc(CN(Cc3ccco3)C(=O)c3ccccc3)c(=O)[nH]c2c1C	8.6	-6.4	7.5	-4.1
Cc1ccc(-c2ccc(CCC(=O)O)n2Cc2ccco2)cc1	-1.9	-0.7	12.5	7.0
FC(F)(F)c1ccc(CN2CCCCCC2)cc1	-8.7	-5.2	7.0	6.5
c1ccc2c(c1)ncn2CCC1CCCCC1	-1.1	5.2	80.5*	4.7
Cc1ccc(S(=O)(=O)NNC(=O)c2sc3nc(C)cc(C)c3c2-n2cccc2)cc1	-4.9	0.7	28.1	/
CC(/C=C1\SC(=O)N(CC(=O)Nc2cccc(O)c2)C1=O)=C\c1ccccc1	0.4	1.1	30.6*	/
CCOC(=O)c1c(NC(=O)CSc2nc3cccnc3n2C)sc(C(C)=O)c1C	-1.8	-5.4	36.5*	12.2
CCc1ccc(NC(=O)Nc2cccs2)cc1	3.9	-4.2	12.4	-1.6
CCOC(=O)Cn1nnc2c(sc3nc4c(c(-c5ccccc5)c32)CCC4)c1=O	2.1	-1.5	32.1*	/
CCC(C(=O)NC(C)(C)C)N(C(=O)Cn1nnc(-c2cccs2)n1)c1cnc2ccccc2c1 (stereo not drawn)	-2.2	-7.3	-1.3	8.6
O=c1cc(-c2c(F)c(F)c(F)c(F)c2F)oc2c(F)c(F)c(F)c(F)c12	54.0*	/	64.4*	5.3
Cn1cc(CC(=O)Nc2cccc(C#N)c2)c2ccccc21	15.6	-0.5	7.6	-1.2
COC(=O)c1ccc(NC(=O)Nc2ccc(F)c(Cl)c2)cc1	3.0	2.6	35.4*	-2.2
COc1ccc(/C=C(\NC(=O)c2ccccc2)C(=O)N/N=C/c2ccncc2)cc1	0.0	4.6	-7.2	/
Cc1ccc(Cl)cc1N1CCN(C(=O)C2(S(=O)(=O)c3ccc(Cl)cc3)CC2)CC1	-4.0	0.0	39.8*	4.4
COc1ccc(Cl)cc1CN1CCN(c2nc(C)cc(C)c2C#N)CC1	-13.7	-0.8	13.2	/
O=C(NCc1ccco1)C(c1ccccc1)N(C(=O)Cc1cccs1)c1ccccc1 (stereo not drawn)	/	10.7	/	4.0
CCNc1nc(NCC)nc(N(C)N)n1	-11.9	3.6	-12.8	/
Cc1nc2c(C(=O)NCc3ccco3)cnn2c(C)c1Cc1ccc(F)cc1Cl	3.3	1.6	18.4	-1.3
Fc1ccc(NC(=S)Nc2ccc(F)c(Cl)c2)cc1Cl	72.2*	-0.1	65.2*	/
Cc1ccc2c(c1)cc(CN(Cc1ccco1)C(=O)COc1ccccc1)c1nnnn12	5.5	8.2	42.0*	8.2
O=C(c1cccc(S(=O)(=O)N2CCOCC2)c1)N1CCCCCC1	5.5	4.7	0.5	-0.7
SMILES	PostGolgi yeast	EphB4 antag	PostGolgi ctrl	Calb biofilm kill
CC1=C(C(=O)NC2CCCC(C)C2C)C2(CCCCC2)OC1=O (stereo not drawn)	-5.3	-5.7	1.1	8.7
Cc1cc(/C=N/NC(=O)CC2(C)OCCO2)c(C)n1-c1cc(Cl)cc(Cl)c1	/	2.3	/	-5.1
CN(C)CCCNC(=O)c1ccc(-c2nc(-c3ccc(Cl)cc3)cs2)cc1	-0.8	3.5	38.5*	/
Cc1cc(NC(=O)CCC(=O)N(CCC(C)C)CC(=O)NCC2CCCO2)no1 (stereo not drawn)	-0.3	-4.7	38.3*	8.3
CC(C)C(=O)N(c1cc2sc(=O)oc2c2ccccc12)S(=O)(=O)c1cccs1	10.2	-3.2	67.2*	5.7
Cc1nc2sc(C(c3cccs3)N3CCN(c4cccc(Cl)c4)CC3)c(O)n2n1 (stereo not drawn)	-0.7	/	47.9*	9.1
FC(F)(F)c1cccc(NC(=S)Nc2ccc(Cl)cc2Cl)c1	37.5*	-4.0	52.7*	/
CN1CCN(C(=O)c2ccc3c(c2)N(Cc2ccc(Cl)cc2)C(=O)c2ccccc2S3=O)CC1 (stereo not drawn)	-0.7	/	2.6	4.5
CCCNC(=O)c1c(N)n(-c2cccc(OC)c2)c2nc3ccccc3nc12	33.4*	0.0	49.8*	-0.1
CC1CN(c2cc(-c3ccccc3)c3ccccc3n2)CC(C)O1 (stereo not drawn)	13.2	-1.0	25.0	3.6
COc1cc2c(C(=O)O)c(C)n(CC(C)C)c2c2ccccc12	18.7	-6.6	33.3*	6.8
CCCn1nnc(NC(=O)C(c2ccccc2)c2ccccc2)n1	34.2*	-2.1	7.6	3.5
COC(=O)C1=C(C)NC(=O)/C1=C\c1cc(C)n(-c2ccccc2C)c1C	9.6	2.1	32.5*	4.4
O=C1c2cccc3c(Cl)ccc(c23)C(=O)N1O	4.0	-0.9	34.3*	0.5
O=C1C2CC=CCC2C(=O)N1c1n[nH]c(CCc2ccccc2)n1 (stereo not drawn)	34.1*	0.7	9.5	10.0
CNC(=O)CSc1nnnn1-c1cc(C)ccc1C	/	2.6	/	4.9
CCCCC(c1nnnn1CC1CCCO1)N1CCN(c2cc(Cl)ccc2C)CC1 (stereo not drawn)	1.4	0.3	30.8*	3.6
Cn1c(SCC(=O)Nc2nc3ccccc3s2)nnc1-c1ccccc1	3.8	6.5	5.9	-1.8
Cc1ccc(Cl)cc1NC1=C/C(=N\S(=O)(=O)c2cccs2)c2ccccc2C1=O	49.8*	1.0	66.4*	/
CC(C)CNC(=S)NC1CC2CCCC(C1)N2Cc1ccco1 (stereo not drawn)	-9.0	-4.0	31.3*	/
Cc1cc(C)c2nc(C(F)(F)F)nc(NCCCN3CCOCC3)c2c1	40.8*	-1.5	30.0	4.4
Oc1ccc(/C=N/Nc2cc(N3CCCC3)nc(N3CCCC3)n2)cc1	17.3	-4.7	30.8*	/
Cc1snc(S(=O)(=O)/C(C#N)=N/Nc2ccc(C(F)(F)F)cc2)c1C#N	-6.2	2.8	-1.6	2.5
COCc1nnc(NS(=O)(=O)c2c(C)cc(C)cc2C)s1	0.0	2.5	10.1	5.3
Cc1cccc(N2CCN(S(=O)(=O)c3ccc4c(c3)CCN4C(=O)CCC(=O)O)CC2C)c1 (stereo not drawn)	-4.0	0.1	14.9	13.0
SMILES	PostGolgi yeast	EphB4 antag	PostGolgi ctrl	Calb biofilm kill
O=C(Nc1ccc(N2CCN(C(=O)c3ccc(Cl)cc3)CC2)cc1)c1ccc(Br)o1	20.8	-5.8	54.1*	11.5
Cc1onc(-c2ccccc2Cl)c1C(=O)Nc1cccc2cccnc12	-0.3	3.2	33.4*	2.8
COCC(C)n1c(C)cc(C(=O)COC(=O)c2ccc3ncsc3c2)c1C (stereo not drawn)	1.5	5.9	14.7	10.5
CCn1c(NC(=O)Nc2cccc(C)c2C)cc2sccc21	-4.3	-5.9	17.3	/
C=CCNC(=O)c1ccc2nc(-c3ccccc3)c(-c3ccccc3)nc2c1	8.3	-2.8	35.9*	/
CN(C)c1ccc(C(=O)OCc2ccccc2)cc1	-12.5	-2.3	5.9	42.7*
CCc1cc(-c2[nH]ncc2-c2ccc3c(c2)OCO3)c(O)cc1O	/	/	/	9.1
CCCNC(=O)c1cc2c(C(F)(F)F)nn(C)c2s1	7.7	0.0	-9.8	/
CC(=O)Nc1nonc1NC(=O)CSc1ncn[nH]1	-0.9	10.9	7.6	0.4
N#Cc1nc(-c2cccc3ccccc23)oc1N1CCCCC1	7.8	-4.9	1.6	12.3
COCCN(C(=O)CNC(=O)c1ccco1)C(C(=O)NC1CCCC1)c1cccs1 (stereo not drawn)	/	-4.7	/	4.1

Screening results from PubChem.
